Several values for one entry are separate records, joined by “and”; a condition that tells them apart may be missing. Equal values may be shown once. Activity calls are given as the source filed them. The calls were made as follows: active = hit-call score of the fitted dose curve at least 0.9, where 1 is the maximum; inactive = score below 0.9.
Columns and labels:
[1] = BSK_CASM3C_SRB: Viability Assessment in the BioMAP Diversity Plus: CASM3C Assay (AID 2283050); settings: primary human coronary artery smooth muscle cells;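 also: total protein by SRB staining as cytotoxicity measure in parallel cultures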
[2] = read-out: Thrombomodulin, THBD (gene 7056); test: BSK_CASM3C_Thrombomodulin: BioMAP Diversity Plus: CASM3C Assay for Thrombomodulin Biomarker Activity (AID 2283051); settings: primary human coronary artery smooth muscle cells; actives raise or lower the signal;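 also: thrombomodulin protein level measured by ELISA 24 h after dosing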
[3] = read-out: Tissue Factor, F3 (gene 2152); test: BSK_CASM3C_TissueFactor: BioMAP Diversity Plus: CASM3C Assay for Tissue Factor Biomarker Activity (AID 2283052); settings: primary human coronary artery smooth muscle cells; actives raise or lower the signal;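 also: cell surface tissue factor protein level read by ELISA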
[4] = read-out: Interferon-gamma inducible Protein 10 (IP10), CXCL10 (gene 3627); test: BSK_hDFCGF_IP10: BioMAP Diversity Plus: hDFCGF Assay for Interferon-gamma inducible Protein 10 (IP10) Biomarker Activity (AID 2283053); settings: primary human foreskin fibroblasts; actives raise or lower the signal
Method in brief: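 Primary foreskin fibroblasts, human; 24 h compound exposure; IP-10 by ELISA; bidirectional fit vs DMSO.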

[5] = read-out: Urokinase-type plasminogen activator receptor (uPAR), PLAUR (gene 5329); test: BSK_CASM3C_uPAR: BioMAP Diversity Plus: CASM3C Assay for Urokinase-type plasminogen activator receptor (uPAR) Biomarker Activity (AID 2283054); settings: primary human coronary artery smooth muscle cells; actives raise or lower the signal;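 also: cell-surface uPAR protein level quantified by ELISA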
[6] = read-out: Vascular cell adhesion molecule 1 (VCAM1), VCAM1 (gene 7412); test: BSK_CASM3C_VCAM1: BioMAP Diversity Plus: CASM3C Assay for Vascular cell adhesion molecule 1 (VCAM1) Biomarker Activity (AID 2283055); settings: primary human coronary artery smooth muscle cells; actives raise or lower the signal;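 also: VCAM-1 protein level quantified by ELISA on the cells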
[7] = read-out: Collagen III, COL3A1 (gene 1281); test: BSK_hDFCGF_CollagenIII: BioMAP Diversity Plus: hDFCGF Assay for Collagen III Biomarker Activity (AID 2283056); settings: primary human foreskin fibroblasts; actives raise or lower the signal
Method in brief: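 Response relative to DMSO, fitted in both directions, reflects ELISA-measured collagen III in human primary skin fibroblasts 24 h after compound addition.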

[8] = read-out: Epidermal growth factor receptor (EGFR), EGFR (gene 1956); test: BSK_hDFCGF_EGFR: BioMAP Diversity Plus: hDFCGF Assay for Epidermal growth factor receptor (EGFR) Biomarker Activity (AID 2283057); settings: primary human foreskin fibroblasts; actives raise or lower the signal
Method in brief: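 hDFCGF system, primary human foreskin fibroblasts; compound 24 h; EGFR measured by ELISA; DMSO = negative control/baseline; bidirectional fitting.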

[9] = read-out: Interleukin-8 (IL8), CXCL8 (gene 3576); test: BSK_hDFCGF_IL8: BioMAP Diversity Plus: hDFCGF Assay for Interleukin-8 (IL8) Biomarker Activity (AID 2283058); settings: primary human foreskin fibroblasts; actives raise or lower the signal
Method in brief: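 Fibroblast monolayers (human foreskin, hDFCGF) received test chemical for 24 h before ELISA detection of IL-8; either increases or decreases relative to DMSO count as activity.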

[10] = BSK_hDFCGF_Proliferation: Cell Proliferation Assessment in the BioMAP Diversity Plus: hDFCGF Assay (AID 2283059); settings: primary human foreskin fibroblasts;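 also: curves fitted for both rise and fall of signal versus DMSO baseline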
Method in brief: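 Total protein read at 560 nm after 0.1% SRB staining of TCA-fixed human skin fibroblasts, […]. Activity is fitted in both directions relative to DMSO as baseline.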

[11] = read-out: Macrophage colony-stimulating factor (MCSF), CSF1 (gene 1435); test: BSK_hDFCGF_MCSF: BioMAP Diversity Plus: hDFCGF Assay for Macrophage colony-stimulating factor (MCSF) Biomarker Activity (AID 2283060); settings: primary human foreskin fibroblasts; actives raise or lower the signal
Method in brief: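 fibroblasts (human foreskin, primary), 24 h post-dose; M-CSF by ELISA; bidirectional fit, DMSO = baseline.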

[12] = BSK_hDFCGF_SRB: Viability Assessment in the BioMAP Diversity Plus: hDFCGF Assay (AID 2283061); settings: primary human foreskin fibroblasts;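 also: cells exposed to compound for 24 h before the read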
Method in brief: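 SRB-based viability read on primary human skin fibroblasts at 24 h: TCA fixation, 0.1% dye, 560 nm. Gain or loss of signal is fitted against the DMSO negative control.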

[13] = read-out: TIMP metallopeptidase inhibitor 1 (TIMP1), TIMP1 (gene 7076); test: BSK_hDFCGF_TIMP1: BioMAP Diversity Plus: hDFCGF Assay for TIMP metallopeptidase inhibitor 1 (TIMP1) Biomarker Activity (AID 2283062); settings: primary human foreskin fibroblasts; actives raise or lower the signal
Method in brief: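 Bidirectional curve fitting against DMSO baseline yielded this endpoint, based on ELISA detection of TIMP-1 in primary human foreskin fibroblasts exposed to compound for 24 h.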

[14] = read-out: Monokine induced gamma interferon (MIG), CXCL9 (gene 4283); test: BSK_hDFCGF_MIG: BioMAP Diversity Plus: hDFCGF Assay for Monokine induced gamma interferon (MIG) Biomarker Activity (AID 2283063); settings: primary human foreskin fibroblasts; actives raise or lower the signal
Method in brief: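 Endpoint derived by bidirectional fitting relative to DMSO; MIG quantified via ELISA in primary human foreskin fibroblasts harvested 24 h after dosing.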

[15] = read-out: Matrix Metallopeptidase 1 (MMP1), MMP1 (gene 4312); test: BSK_hDFCGF_MMP1: BioMAP Diversity Plus: hDFCGF Assay for Matrix Metallopeptidase 1 (MMP1) Biomarker Activity (AID 2283064); settings: primary human foreskin fibroblasts; actives raise or lower the signal
Method in brief: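 Primary human foreskin fibroblasts exposed to chemicals for 24 h; MMP1 measured by ELISA. Cytotoxicity tracked by SRB staining in parallel cultures; bidirectional fit relative to DMSO.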

[16] = read-out: Plasminogen activator inhibitor-1 (PAI1), SERPINE1 (gene 5054); test: BSK_hDFCGF_PAI1: BioMAP Diversity Plus: hDFCGF Assay for Plasminogen activator inhibitor-1 (PAI1) Biomarker Activity (AID 2283066); settings: primary human foreskin fibroblasts; actives raise or lower the signal
Method in brief: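 Primary dermal fibroblasts (human foreskin), hDFCGF system; compound 24 h; PAI-1 by ELISA; bidirectional fit vs DMSO control.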

[17] = read-out: Intercellular Adhesion Molecule 1 (ICAM1), ICAM1 (gene 3383); test: BSK_KF3CT_ICAM1: BioMAP Diversity Plus: KF3CT Assay for Intercellular Adhesion Molecule 1 (ICAM1) Biomarker Activity (AID 2283067); settings: primary human keratinocytes with fibroblasts; actives raise or lower the signal
Method in brief: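 Bidirectional curve fitting against a DMSO baseline was applied to ICAM-1 ELISA signal from primary human skin co-cultures harvested 24 h after treatment, with SRB staining of parallel wells for overt cytotoxicity.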

[18] = read-out: Interferon-gamma inducible Protein 10 (IP10), CXCL10 (gene 3627); test: BSK_KF3CT_IP10: BioMAP Diversity Plus: KF3CT Assay for Interferon-gamma inducible Protein 10 (IP10) Biomarker Activity (AID 2283068); settings: primary human keratinocytes with fibroblasts; actives raise or lower the signal
Method in brief: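 Human keratinocyte plus foreskin fibroblast primary co-culture exposed to test chemical for 24 h; IP-10 measured by ELISA. Concentration-response fitted bidirectionally against DMSO control as baseline.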

[19] = BSK_KF3CT_SRB: Viability Assessment in the BioMAP Diversity Plus: KF3CT Assay (AID 2283069); settings: primary human keratinocytes with fibroblasts;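 also: total protein by sulforhodamine B staining as a cytotoxicity measure; fitted for both signal gain and loss against DMSO baseline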
Method in brief: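 Human keratinocyte and foreskin fibroblast co-culture exposed to chemical for 24 h. Total protein measured in parallel cultures by 0.1% sulforhodamine B staining after 10% TCA fixation, read at 560 nm; bidirectional fit relative to DMSO.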

Measured: AC50

CC1=CC(C)C(C=O)C(C)C1 (stereo not drawn) (tested in a mixture with another compound)
inactive: [1] | [2] | [3] | [4] | [5] | [6] | [7] | [8] | [9] | [10] | [11] | [12] | [13] | [14] | [15] | [16] | [17] | [18] | [19]

CCCCN(CCO)CCO
inactive: [1] | [2] | [3] | [4] | [5] | [6] | [7] | [8] | [9] | [10] | [11] | [12] | [13] | [14] | [15] | [16] | [17] | [18] | [19]

CC(=O)OC(C)(C)C1CC=C(C)CC1 (stereo not drawn)
inactive: [2] | [3] | [4] | [7] | [8] | [9] | [11] | [13] | [14] | [15] | [17] | [18] | [19]
active: [1] 28.6 µM | [5] 31.7 µM | [6] 34.8 µM | [10] 18.5 µM | [12] 36.7 µM | [16] 23.6 µM

CCn1cc(C(=O)O)c(=O)c2ccc(C)nc21
inactive: [1] | [2] | [3] | [4] | [5] | [6] | [7] | [8] | [9] | [10] | [11] | [12] | [13] | [14] | [15] | [16] | [17] | [18] | [19]

CCCCCCCC1CCCC1=O (stereo not drawn)
inactive: [2] | [4] | [7] | [8] | [9] | [11] | [12] | [13] | [14] | [15] | [16] | [18]
active: [1] 36.6 µM | [3] 31.8 µM | [5] 29.5 µM | [6] 30.9 µM | [10] 33.3 µM | [17] 30.6 µM | [19] 35.1 µM

CC1(C)[C@H](C=C(Cl)Cl)[C@H]1C(=O)OCc1cccc(Oc2ccccc2)c1
inactive: [1] | [2] | [3] | [4] | [5] | [6] | [7] | [8] | [9] | [10] | [11] | [12] | [13] | [14] | [15] | [16] | [17] | [18] | [19]

CCCO[Si](OCCC)(OCCC)OCCC
inactive: [1] | [2] | [3] | [4] | [5] | [6] | [7] | [8] | [9] | [11] | [12] | [13] | [14] | [15] | [16] | [17] | [18] | [19]
active: [10] 31.1 µM and 25.8 µM

COC(=O)c1ccc(C(=O)OC)cc1
inactive: [1] | [2] | [4] | [5] | [6] | [7] | [8] | [9] | [10] | [11] | [12] | [13] | [14] | [15] | [16] | [17] | [18] | [19]

CCCCCCCCCCCCS
active: [1] 28.5 µM | [4] 11.3 µM | [5] 30.3 µM | [6] 6.76 µM | [7] 7.78 µM | [9] 20 µM | [10] 3.2 µM | [11] 9.73 µM | [12] 11.7 µM | [13] 8.95 µM | [14] 17 µM | [15] 10.2 µM | [16] 10.8 µM | [19] 32.9 µM
inactive: [2] | [3] | [8] | [17] | [18]

CCOC(=O)CCCCCCCCC(=O)OCC
inactive: [1] | [2] | [3] | [4] | [5] | [6] | [7] | [8] | [9] | [10] | [11] | [12] | [13] | [14] | [15] | [16] | [17] | [18] | [19]

CCCCCCCCCC(=O)OCC
inactive: [2] | [4] | [8] | [9] | [12] | [13] | [14] | [15] | [17] | [18] | [19]
active: [1] 33 µM | [3] 30.4 µM | [5] 31.1 µM | [6] 31.1 µM | [7] 31.5 µM | [10] 13.7 µM | [11] 30.2 µM | [16] 31.4 µM
